Values without a mark were called inactive. Inconclusive results are not listed. Where a call stands in place of a potency, no number is given. The source made the active and inactive calls. Unless noted, calls come from the whole dose curve; as a rule, active = well fitted curve in the direction sought with a large enough effect; inconclusive = small, poorly fitted or top-dose-only effect, or another doubt; inactive = no such curve, though single readings can be large; an effect the other way counts as inactive or inconclusive.
Tests used:
[1] = NFAT Signaling Pathway (AID 444; active = well fitted curve in either direction with a large enough effect, not every such curve was filed as active;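 note: carbachol stimulus at about its EC50 of 1 µM final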); conditions: Jurkat NFAT-bla M1, carbachol, beta-lactamase ratio, 5 h; at 17.2 µM (top of the series) unless noted
How it was run: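 Jurkat cells with NFAT-driven β-lactamase reporter and co-expressed M1 receptor, stimulated with carbachol (final 1 uM, ~EC50), compound titration, 5 h at 37 °C. CCF4 loaded 1 h at RT; 460/530 nm ratio gave %activity and AC50.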

[2] = target: Glucocorticoid receptor (Homo sapiens) (UniProt P04150); assay: GR-GFP Redistribution (AID 450;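 active = compounds whose dose series gives a full or clear partial fitted curve of increased nuclear translocation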; note: potency is the fitted concentration of half-maximal effect); conditions: U2OS GR-GFP nuclear translocation, laser cytometry, 2 h
[3] = target: Glucocorticoid receptor (Homo sapiens) (UniProt P04150); assay: GR-EFC Redistribution (AID 451; calls by dose curve; note: potency is the fitted concentration of half-maximal effect); conditions: CHO-K1 GR-EFC translocation, beta-gal luminescence, 2 h
How it was run: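 CHO-K1 cells expressing nuclear EA and GR-ED fragments of b-gal; compounds titrated up to 46 uM final, 2 h at 37 C. GR nuclear translocation read as complemented b-gal luminescence after 1 h RT detection.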

[4] = target: Mitogen-activated protein kinase 10 (Mus musculus) (UniProt Q61831); assay: JNK3 AlphaScreen Assay (AID 530; active = well fitted curve in either direction with a large enough effect, not every such curve was filed as active;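 note: kinase came from lysate of stimulated human HepG2 cells; signal reports phosphorylation of biotinylated GST-cJun 1-79 at Ser73 with 10 µM ATP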); conditions: JNK3 lysate, c-Jun phosphorylation; series mostly up to 57.1 µM
How it was run: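 HepG2 lysate (IL-1b/TNFa pre-activated) + biotin-GST-cJun 1-79 + anti-pSer73 cJun; cpd titration, 15 min RT; ATP 10 uM start; Tris pH 7.6, MgCl2, DTT, vanadate; beads in EDTA buffer; AlphaScreen.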

[5] = target: 3',5'-cyclic-AMP phosphodiesterase 4B (Homo sapiens) (UniProt Q07343); assay: qHTS Assay for Inhibitors of PDE-IV (AID 607; active = well fitted activation curve with a large enough effect in the main read-out, with a control signal flat, not every such curve was filed as active); conditions: HEK293 ACTOne CNG channel cells, membrane potential fluorescence; series mostly up to 22.9 µM
How it was run: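 Cell-based read-out of cAMP via a modified cyclic nucleotide-gated channel and membrane potential dye (535/590 nm) in HEK293 cells expressing PDE4 endogenously. Compounds tested up to 22.9 uM final; 100 uM RO 20-1724 reference.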

[6] = target: Guanine nucleotide-binding protein G(i) subunit alpha-1 (Homo sapiens) (UniProt P63096); assay: qHTS Assay for Inhibitors of RGS12 GoLoco Motif Activity (Green Fluorophore) (AID 879); conditions: Galphai1/FITC-RGS12 GoLoco peptide, fluorescence polarization; series mostly up to 57.1 µM;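 note: negative values mean loss of peptide binding seen as reduced polarization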
How it was run: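 A drop in FITC polarization marked displacement of the FITC-tagged RGS12 GoLoco peptide (10 nM) from Gαi1 (50 nM). Compounds were incubated 10 min at room temperature in Tris pH 7.5 buffer containing 150 mM NaCl, 0.1 mM GDP and 0.05% NP40; unlabeled peptide titration served as control.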

[7] = qHTS Assay for Identification of Small Molecule Agonists for Thrombopoietin (TPO) Signaling Pathway (AID 917); conditions: TPO signaling pathway reporter cells, agonist qHTS; series mostly up to 38.5 µM
How it was run: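 Quantitative HTS for pathway activators: compounds were pin-transferred onto IL-3-starved Ba/F3 cells expressing human TPO receptor, TPO was added at its EC50 (26 pM final), and after 24 hrs at 37 C reporter luciferase was measured.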

[8] = target: Muscarinic acetylcholine receptor M1 (Rattus norvegicus) (UniProt P08482); assay: qHTS Assay for Antagonists of Acetylcholine Muscarinic M1 Receptor: Measurement of IP-One Response (AID 944); conditions: CHO-M1 cells, IP-One HTRF, antagonist mode; series mostly up to 46.1 µM; note: nearly all actives have a fitted effect of over 75% in size
How it was run: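 Read-out: HTRF competition between d2-IP1 and Eu-cryptate anti-IP1 antibody, emission 620 and 665 nm. Stimulus was carbachol, EC80 (200 nM), for 30 min in M1-CHO cells (rat receptor), after 10 min compound pre-treatment.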

[9] = target: Pyruvate kinase (Leishmania mexicana) (UniProt Q27686); assay: qHTS Validation Assay for Inhibitors of Leishmania Mexicana Pyruvate Kinase (AID 945); conditions: purified L. mexicana pyruvate kinase, enzyme activity, E451W mutant enzyme; series mostly up to 57.5 µM
How it was run: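 Eight-point qHTS titrations; enzyme 0.2 nM LmPYK (E451W mutant); substrates 0.5 mM PEP, 0.1 mM ADP; 7 mM MgCl2; 1 h room temperature; PKLight luminescence normalized to neutral control.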

[10] = target: Pyruvate kinase PKM (Homo sapiens) (UniProt P14618); assay: qHTS Assay for Activators of Human Muscle Pyruvate Kinase (AID 954; active = well fitted curve in the direction sought with a large enough effect, not every such curve was filed as active); conditions: purified human muscle pyruvate kinase, luciferase-coupled luminescence, 1 h; series mostly up to 57.5 µM
How it was run: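 ATP production by PKM2 detected via luciferase luminescence after 1 h room-temperature reaction (0.1 nM enzyme, PEP at Km 0.5 mM, ADP 0.1 mM, pH 7.2 imidazole buffer). Inhibition scaled to no-enzyme control; activation referenced to 0.3 nM enzyme wells.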

[11] = target: Alpha-galactosidase (Coffea arabica) (UniProt Q42656); assay: Counterscreen for Glucocerebrosidase Inhibitors: qHTS Assay for Coffee Bean alpha-Galactosidase at pH 4.5 (AID 957); conditions: purified coffee bean alpha-galactosidase, fluorogenic substrate; series mostly up to 76.9 µM
How it was run: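 Fluorogenic read-out: 4-methylumbelliferone at Ex 365/Em 440 nm after NaOH/glycine stop (pH 10). Enzyme 2 nM, 4-MU-alpha-galactoside 80 uM, citrate buffer pH 4.5, 20 min RT; normalized to no-enzyme and enzyme controls.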

[12] = target: Alpha-galactosidase A (Homo sapiens) (UniProt P06280); assay: Counterscreen for Glucocerebrosidase Inhibitors: qHTS Assay for Human alpha-Galactosidase at pH 4.5 (AID 992); conditions: purified enzyme, fluorogenic substrate; series mostly up to 76.9 µM
How it was run: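 Fluorogenic 1536-well qHTS at pH 4.5 (citrate, Tween-20): 2 nM enzyme, 80 uM 4-MU-alpha-galactoside, 20 min room temperature, NaOH/glycine stop. Titration 0.7 nM to 77 uM, data normalized to no-enzyme and full-activity controls, Hill-fitted AC50.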

[13] = target: alpha-glucosidase (Oryza sativa, rice) (UniProt Q653V4); assay: Counterscreen for Glucocerebrosidase Inhibitors: qHTS Assay for Rice alpha-Glucosidase at pH 5.0 (AID 997); conditions: rice alpha-glucosidase enzyme activity; series mostly up to 76.9 µM
How it was run: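 Endpoint fluorogenic assay at pH 5.0: compounds (0.7 nM to 77 uM) titrated against 4 nM rice enzyme and 400 uM 4-MU-alpha-glucoside for 20 min at room temperature; NaOH/glycine stop, read ex 365/em 440 nm, Hill-fitted AC50.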

[14] = target: Alpha-galactosidase (Coffea arabica) (UniProt Q42656); assay: Counterscreen for Glucocerebrosidase Inhibitors: qHTS Assay for Coffee Bean alpha-Galactosidase at pH 5.9 (AID 998); conditions: coffee bean alpha-galactosidase enzyme assay; series mostly up to 76.9 µM
How it was run: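 Enzyme 2 nM + cpd (0.7 nM–77 uM titration) + 4-MU-alpha-Gal 80 uM, pH 5.9 citrate/Tween-20, RT 20 min, NaOH/glycine stop pH 10, fluor 365/440. Normalized to no-enzyme and full-activity controls; Hill-fit AC50.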

[15] = target: Cytochrome P450 3A4 (Homo sapiens) (UniProt P08684); assay: qHTS Assay for Activators of Cytochrome P450 3A4 (AID 885); conditions: recombinant CYP3A4, Luciferin-PPXE luminescence, 60 min; series mostly up to 57.1 µM; note: nearly all actives have a fitted effect of over 65% in size
How it was run: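 Luminescent readout of luciferin formed from 25 uM Luciferin-PPXE (KM level) by 20 nM CYP3A4 in 200 mM KPO4, with 60 min NADPH-driven reaction at room temperature after 10 min compound exposure. Ketoconazole (57 uM) defined 100% inhibition.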

[16] = qHTS Assay for Identification of Small Molecule Antagonists for Thrombopoietin (TPO) Signaling Pathway (AID 918); conditions: TPO-dependent cell signaling reporter, antagonist mode; note: potency is the fitted concentration of half-maximal effect; nearly all actives have a fitted effect of over 60% in size
How it was run: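 Luminescence read-out: GPIIb-promoter luciferase in Ba/F3 cells carrying human TPO receptor. Compounds added with 26 pM TPO (EC50), 24 hrs, 37 C, 5% CO2; cells deprived of IL-3 overnight beforehand. Inhibition of signal scored.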

[17] = target: Muscarinic acetylcholine receptor M1 (Rattus norvegicus) (UniProt P08482); assay: qHTS Assay for Antagonists of Acetylcholine Muscarinic M1 Receptor: Kinetic Measurement of Intracellular Calcium Response (AID 943); conditions: M1-expressing cells, kinetic intracellular calcium fluorescence; series mostly up to 35.3 µM;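 note: Fluo-4 calcium signal as peak divided by basal fluorescence over 4 min; nearly all actives have a fitted effect of over 75% in size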
How it was run: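 Read-out: peak over basal Fluo-4 fluorescence, kinetic at 1 Hz for 4 min after EC80 carbachol (100 nM final). Rat M1-CHO cells, dye loaded 1 h at 37C, compound added 10 min before agonist.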

[18] = Validation screen for inhibitors of Lassa infection (AID 463096; calls by dose curve); conditions: Lassa virus infection, cell-based; series mostly up to 46.1 µM
[19] = target: Cytochrome P450 2D6 (Homo sapiens) (UniProt P10635); assay: qHTS Assay for Inhibitors and Substrates of Cytochrome P450 2D6 (AID 891); conditions: recombinant CYP2D6, luciferin-ME EGE luminescence; series mostly up to 57.1 µM;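 note: luciferin methyl ether substrate demethylated by CYP2D6 with NADPH regeneration; nearly all actives have a fitted effect of over 60% in size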
How it was run: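 Luminescent read-out of luciferin formed by 5 nM human CYP2D6 demethylating 30 uM Luciferin-ME EGE (Km level) over 60 min at room temperature after NADPH regeneration addition. Data normalized to full inhibition by 1.43 uM quinidine.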

[20] = target: Cytochrome P450 2C19 (Homo sapiens) (UniProt P33261); assay: qHTS Assay for Inhibitors and Substrates of Cytochrome P450 2C19 (AID 899); conditions: recombinant CYP2C19, luciferin-H EGE luminescence; series mostly up to 57.1 µM; note: nearly all actives have a fitted effect of over 60% in size
How it was run: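 Signal comes from luciferase acting on luciferin released by CYP2C19-mediated hydroxylation of Luciferin-H EGE, 10uM (KM). Assay mix: 5nM enzyme, 50mM KPO4; 60 min at 37C with NADPH regeneration. Data normalized against 57uM ketoconazole.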

[21] = target: Cytochrome P450 2C9 (Homo sapiens) (UniProt P11712); assay: qHTS Assay for Inhibitors and Substrates of Cytochrome P450 2C9 (AID 883); conditions: recombinant CYP2C9, luciferin-H luminescence, 60 min; series mostly up to 57.1 µM; note: nearly all actives have a fitted effect of over 60% in size
How it was run: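 Signal: luciferase luminescence reporting luciferin produced by CYP2C9. Conditions: 10nM enzyme, Luciferin-H 100uM at KM, 25mM KPO4, 37C, 60 min NADPH-driven reaction. Reference: 57uM sulphaphenazole as 100% inhibition.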

Sequence of Cytochrome P450 2C19 (Homo sapiens) (P33261 whole entry, looked up): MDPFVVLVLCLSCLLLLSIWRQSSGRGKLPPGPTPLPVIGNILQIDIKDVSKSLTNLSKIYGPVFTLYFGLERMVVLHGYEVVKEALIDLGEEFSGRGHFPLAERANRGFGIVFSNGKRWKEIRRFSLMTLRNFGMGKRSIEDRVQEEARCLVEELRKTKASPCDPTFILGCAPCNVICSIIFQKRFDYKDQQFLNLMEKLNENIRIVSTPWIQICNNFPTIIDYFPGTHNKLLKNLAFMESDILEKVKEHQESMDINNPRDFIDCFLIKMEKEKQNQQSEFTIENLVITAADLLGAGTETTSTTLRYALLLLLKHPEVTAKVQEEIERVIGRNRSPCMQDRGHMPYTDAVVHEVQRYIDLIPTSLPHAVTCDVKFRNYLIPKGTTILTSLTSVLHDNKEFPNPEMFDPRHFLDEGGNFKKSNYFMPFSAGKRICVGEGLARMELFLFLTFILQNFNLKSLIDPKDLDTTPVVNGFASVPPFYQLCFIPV
Sequence of Cytochrome P450 2D6 (Homo sapiens) (P10635 whole entry, looked up): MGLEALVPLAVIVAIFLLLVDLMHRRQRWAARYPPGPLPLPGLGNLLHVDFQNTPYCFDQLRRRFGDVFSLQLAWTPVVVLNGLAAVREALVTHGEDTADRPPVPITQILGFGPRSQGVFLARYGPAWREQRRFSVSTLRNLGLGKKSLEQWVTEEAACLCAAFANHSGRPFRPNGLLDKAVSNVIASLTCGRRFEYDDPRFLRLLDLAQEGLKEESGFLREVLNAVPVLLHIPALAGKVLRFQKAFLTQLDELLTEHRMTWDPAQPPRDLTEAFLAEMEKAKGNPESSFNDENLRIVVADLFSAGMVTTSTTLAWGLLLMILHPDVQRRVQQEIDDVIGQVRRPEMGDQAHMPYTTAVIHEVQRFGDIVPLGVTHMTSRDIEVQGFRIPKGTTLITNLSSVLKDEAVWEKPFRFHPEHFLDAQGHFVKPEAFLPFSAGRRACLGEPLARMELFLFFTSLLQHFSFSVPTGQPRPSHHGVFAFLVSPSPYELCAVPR
Sequence of Muscarinic acetylcholine receptor M1 (Rattus norvegicus) (P08482 whole entry, looked up): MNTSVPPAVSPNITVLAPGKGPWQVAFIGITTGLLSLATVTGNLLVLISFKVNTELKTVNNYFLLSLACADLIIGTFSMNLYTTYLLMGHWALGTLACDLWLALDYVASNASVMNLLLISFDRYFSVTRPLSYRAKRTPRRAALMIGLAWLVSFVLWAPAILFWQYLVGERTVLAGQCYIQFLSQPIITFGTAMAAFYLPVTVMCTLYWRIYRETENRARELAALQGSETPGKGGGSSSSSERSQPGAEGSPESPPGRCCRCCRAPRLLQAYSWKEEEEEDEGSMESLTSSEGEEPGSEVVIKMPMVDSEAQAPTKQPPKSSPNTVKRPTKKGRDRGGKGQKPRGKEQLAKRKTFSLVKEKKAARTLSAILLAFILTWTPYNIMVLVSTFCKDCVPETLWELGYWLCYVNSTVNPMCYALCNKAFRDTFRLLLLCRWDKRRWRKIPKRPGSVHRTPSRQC
Sequence of 3',5'-cyclic-AMP phosphodiesterase 4B (Homo sapiens) (Q07343 whole entry, looked up): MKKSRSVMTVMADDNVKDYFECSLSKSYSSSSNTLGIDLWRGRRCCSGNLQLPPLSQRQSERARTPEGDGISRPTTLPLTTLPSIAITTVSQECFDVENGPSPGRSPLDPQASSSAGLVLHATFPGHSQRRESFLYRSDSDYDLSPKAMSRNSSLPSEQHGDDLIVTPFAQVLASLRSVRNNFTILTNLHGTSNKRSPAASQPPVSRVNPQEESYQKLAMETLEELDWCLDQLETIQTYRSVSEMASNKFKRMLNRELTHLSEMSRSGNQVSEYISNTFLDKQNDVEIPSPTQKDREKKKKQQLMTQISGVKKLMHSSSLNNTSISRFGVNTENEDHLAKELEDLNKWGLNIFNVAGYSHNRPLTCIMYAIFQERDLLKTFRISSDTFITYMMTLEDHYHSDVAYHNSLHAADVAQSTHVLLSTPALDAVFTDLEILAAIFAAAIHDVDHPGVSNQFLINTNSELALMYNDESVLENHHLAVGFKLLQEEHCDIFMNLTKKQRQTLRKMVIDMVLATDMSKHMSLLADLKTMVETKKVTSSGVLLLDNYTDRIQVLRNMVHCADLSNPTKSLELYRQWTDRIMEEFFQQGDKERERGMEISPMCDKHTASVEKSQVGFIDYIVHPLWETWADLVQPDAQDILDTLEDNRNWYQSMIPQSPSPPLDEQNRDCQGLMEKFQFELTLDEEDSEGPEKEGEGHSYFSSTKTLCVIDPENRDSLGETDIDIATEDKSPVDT
Sequence of Alpha-galactosidase (Coffea arabica) (Q42656 whole entry, looked up): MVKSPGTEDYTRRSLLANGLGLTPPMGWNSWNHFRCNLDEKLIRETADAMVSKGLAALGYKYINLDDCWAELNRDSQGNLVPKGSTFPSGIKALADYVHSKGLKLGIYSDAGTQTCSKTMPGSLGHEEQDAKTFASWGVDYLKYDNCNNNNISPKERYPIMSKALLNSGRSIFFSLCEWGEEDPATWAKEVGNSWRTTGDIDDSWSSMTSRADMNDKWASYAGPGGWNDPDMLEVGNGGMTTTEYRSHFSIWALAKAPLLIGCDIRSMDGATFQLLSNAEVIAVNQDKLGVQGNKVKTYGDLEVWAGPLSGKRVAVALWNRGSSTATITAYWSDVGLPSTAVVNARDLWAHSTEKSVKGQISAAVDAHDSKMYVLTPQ
Sequence of Glucocorticoid receptor (Homo sapiens) (P04150 whole entry, looked up, the tested form may be a part): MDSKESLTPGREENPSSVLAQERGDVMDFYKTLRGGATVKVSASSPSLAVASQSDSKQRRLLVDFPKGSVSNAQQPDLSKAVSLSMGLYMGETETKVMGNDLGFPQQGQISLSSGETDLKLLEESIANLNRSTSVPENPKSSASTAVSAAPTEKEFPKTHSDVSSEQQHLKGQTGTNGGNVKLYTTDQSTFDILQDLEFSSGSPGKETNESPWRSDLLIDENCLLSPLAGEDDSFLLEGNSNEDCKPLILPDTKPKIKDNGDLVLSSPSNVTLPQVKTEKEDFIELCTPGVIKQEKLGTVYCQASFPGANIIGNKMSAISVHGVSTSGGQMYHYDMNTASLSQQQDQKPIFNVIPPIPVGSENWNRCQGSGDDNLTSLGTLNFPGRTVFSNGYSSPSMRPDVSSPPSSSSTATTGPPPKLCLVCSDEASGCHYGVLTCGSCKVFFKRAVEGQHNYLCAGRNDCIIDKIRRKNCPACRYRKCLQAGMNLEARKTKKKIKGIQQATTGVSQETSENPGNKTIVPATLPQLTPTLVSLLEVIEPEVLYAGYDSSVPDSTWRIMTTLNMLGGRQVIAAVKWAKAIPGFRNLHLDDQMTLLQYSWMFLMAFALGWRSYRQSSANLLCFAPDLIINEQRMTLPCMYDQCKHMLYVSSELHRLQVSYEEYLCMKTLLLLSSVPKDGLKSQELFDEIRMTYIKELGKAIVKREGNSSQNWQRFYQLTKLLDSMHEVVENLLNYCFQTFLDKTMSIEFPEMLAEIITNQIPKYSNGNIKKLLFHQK
Sequence of Pyruvate kinase (Leishmania mexicana) (Q27686 2-499 E452W): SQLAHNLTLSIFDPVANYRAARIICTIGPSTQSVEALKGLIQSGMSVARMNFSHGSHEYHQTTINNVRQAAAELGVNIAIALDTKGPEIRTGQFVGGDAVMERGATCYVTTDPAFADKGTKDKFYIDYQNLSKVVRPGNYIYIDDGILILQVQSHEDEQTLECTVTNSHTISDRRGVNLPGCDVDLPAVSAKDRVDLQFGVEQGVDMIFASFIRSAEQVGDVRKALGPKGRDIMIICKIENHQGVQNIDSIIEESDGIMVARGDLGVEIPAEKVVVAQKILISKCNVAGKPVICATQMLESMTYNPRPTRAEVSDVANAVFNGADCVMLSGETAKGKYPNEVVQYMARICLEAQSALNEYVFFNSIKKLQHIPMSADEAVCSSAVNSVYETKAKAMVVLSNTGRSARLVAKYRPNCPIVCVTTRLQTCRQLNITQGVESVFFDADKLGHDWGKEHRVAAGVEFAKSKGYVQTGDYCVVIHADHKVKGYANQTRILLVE
Sequence of Alpha-galactosidase A (Homo sapiens) (P06280 whole entry, looked up): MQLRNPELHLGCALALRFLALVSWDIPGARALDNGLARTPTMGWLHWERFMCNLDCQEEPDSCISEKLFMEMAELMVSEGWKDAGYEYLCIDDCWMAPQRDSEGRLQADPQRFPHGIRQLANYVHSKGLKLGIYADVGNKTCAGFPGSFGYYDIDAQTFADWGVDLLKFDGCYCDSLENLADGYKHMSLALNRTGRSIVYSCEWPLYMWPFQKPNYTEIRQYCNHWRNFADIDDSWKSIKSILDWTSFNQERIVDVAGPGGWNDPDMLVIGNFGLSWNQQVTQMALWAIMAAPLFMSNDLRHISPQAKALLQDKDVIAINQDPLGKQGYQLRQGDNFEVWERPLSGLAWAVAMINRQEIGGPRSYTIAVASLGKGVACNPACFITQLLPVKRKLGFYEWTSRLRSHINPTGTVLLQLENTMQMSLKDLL
Sequence of Cytochrome P450 2C9 (Homo sapiens) (P11712 whole entry, looked up): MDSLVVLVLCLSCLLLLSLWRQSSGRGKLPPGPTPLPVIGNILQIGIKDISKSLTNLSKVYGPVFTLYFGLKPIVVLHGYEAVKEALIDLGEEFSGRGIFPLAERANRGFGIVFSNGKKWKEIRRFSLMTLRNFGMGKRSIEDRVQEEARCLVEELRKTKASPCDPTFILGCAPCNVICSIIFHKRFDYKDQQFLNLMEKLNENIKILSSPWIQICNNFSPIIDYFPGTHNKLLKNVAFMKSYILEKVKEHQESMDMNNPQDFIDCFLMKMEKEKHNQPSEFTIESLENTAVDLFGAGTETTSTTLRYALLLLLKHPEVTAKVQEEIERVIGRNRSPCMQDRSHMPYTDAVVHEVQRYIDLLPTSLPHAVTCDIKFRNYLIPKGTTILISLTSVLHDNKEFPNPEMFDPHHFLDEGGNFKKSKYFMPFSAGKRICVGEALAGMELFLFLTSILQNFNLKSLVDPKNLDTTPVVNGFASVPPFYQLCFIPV

C[C@@H](Cc1ccc2c(c1)OC(C(=O)O)(C(=O)O)O2)NC[C@H](O)c1cccc(Cl)c1
activity change, negative = inhibition [1]: 14.6% [at 38 µM]
Potency [2]: > 46 µM
Potency [3]: > 46 µM
outcome [4]: inactive
outcome [5]: inactive
Potency [6]: inactive
outcome [7]: inactive
Potency [8]: inactive
Potency [9]: inactive
outcome [10]: inactive
outcome [11]: inactive
outcome [12]: inactive
outcome [13]: inactive
outcome [14]: inactive

C/C=C(\C)C(=O)O[C@@H]1C(C)=C2[C@H]([C@@H]1OC(=O)CCCCCCC)[C@@](C)(OC(C)=O)C[C@@H](OC(=O)CCC)[C@@]1(O)[C@H]2OC(=O)[C@]1(C)O
activity change, negative = inhibition [1]: -79.7% [activator] [at 38 µM] (active)
Potency [2]: > 46 µM
Potency [3]: > 46 µM
outcome [4]: inactive
outcome [5]: inactive
Potency [6]: inactive
Potency [15]: inactive
Potency [16]: 0.0501 µM (active)
Potency [17]: inactive
Potency [8]: inactive
Potency [9]: inactive
outcome [10]: inactive
outcome [11]: inactive
outcome [12]: inactive
outcome [13]: inactive
outcome [14]: inactive

OC[C@H]1O[C@@H](n2cnc3c(NC4CCCC4)ncnc32)[C@H](O)[C@H]1O
Potency [18]: inactive

Cc1cn([C@H]2C[C@@H](N=[N+]=[N-])[C@@H](CO)O2)c(=O)[nH]c1=O
Potency [18]: inactive

CCCC1O[C@@H]2C[C@H]3[C@@H]4CCC5=CC(=O)C=C[C@]5(C)C4[C@@H](O)C[C@]3(C)[C@]2(C(=O)CO)O1 (some centres undefined)
Potency [18]: inactive

CCCCCC[C@H]1C(=O)O[C@@H](C)[C@H](NC(=O)c2cccc(NC=O)c2O)C(=O)O[C@@H](C)[C@@H]1OC(=O)CC(C)C
Potency [2]: > 46 µM
Potency [3]: > 46 µM
outcome [4]: inactive
Potency [19]: inactive
Potency [20]: inactive

CC1=CC(=O)C2=C(C)C[C@H](O)[C@@H]3[C@@H](OC(=O)[C@H]3C)[C@H]12
Potency [2]: > 46 µM
Potency [3]: > 46 µM
outcome [4]: inactive
Potency [21]: inactive
Potency [19]: inactive
Potency [20]: inactive

Cc1ccc(OCC(O)C(C)NC(C)C)c2c1CCC2 (centres undefined)
Potency [18]: inactive

Nc1nc(SCc2ccc([N+](=O)[O-])cc2)c2ncn([C@@H]3O[C@H](CO)[C@H](O)[C@H]3O)c2n1
Potency [18]: inactive

CN1CCc2cc(Cl)c(O)cc2C(c2ccccc2)C1 (centres undefined)
Potency [18]: inactive

CC(=O)SC1CC2=CC(=O)CC[C@]2(C)C2CC[C@@]3(C)[C@@H](CC[C@@]34CCC(=O)O4)C12 (some centres undefined)
Potency [18]: inactive

CN[C@H]1[C@H]2[C@H]3CCN2C[C@@H]1O3
Potency [3]: > 46 µM
outcome [4]: inactive
Potency [21]: inactive
Potency [19]: inactive
Potency [20]: inactive

CSc1nc(N)c2ncn([C@@H]3O[C@H](COP(=O)(O)OP(=O)(O)O)[C@H](O)[C@H]3O)c2n1
Potency [18]: inactive

Nc1ncnc2c1nc(Br)n2C1O[C@H]2COP(=O)(O)O[C@@H]2C1O (some centres undefined)
Potency [18]: inactive

NC(=S)NCCCC(N)C(=O)O (centres undefined)
Potency [18]: inactive

CN1CCc2c(cc(O)c(O)c2Cl)C(c2cccc(Cl)c2)C1 (centres undefined)
Potency [18]: inactive

C#C[C@]1(O)CC[C@H]2C3CCC4=Cc5oncc5CC4(C)C3CCC21C (some centres undefined)
Potency [18]: inactive

CCCCCCCCCCCCC/C=C/[C@@H](O)[C@@H](N)CO
Potency [18]: inactive

O=[N+]([O-])c1ccc(CSc2ncnc3c2ncn3[C@@H]2O[C@H](CO)[C@H](O)[C@H]2O)cc1
Potency [18]: inactive

CN1C(=O)CCC1c1cccnc1 (centres undefined)
Potency [18]: inactive

C=C(C)[C@H]1[C@H]2OC(=O)[C@@H]1[C@]1(O)C[C@H]3O[C@]34C(=O)O[C@H]2[C@]14C
Potency [2]: > 46 µM
Potency [3]: > 46 µM
outcome [5]: inactive

From PubChem BioAssay (NCATS)
